# Reference: PubChem BioAssay AID588719 (Southern Research Specialized Biocontainment Screening …, 2011)
# Among all 1,500 compounds or so, about 920 (61%) were called active. The set was probably picked from earlier hits. The list shows a part of the results. Entries with a potency or affinity are not part of this list. Unmarked numbers belong to inactive results. The rule behind the calls is not given here.
# Experiment: Vero 76 cell cytotoxicity, dose response, cytotoxicity control for VEEV inhibitor project (AID 588719)
# Details: Vero 76 cells viability, cytotoxicity counter-screen; series mostly up to 25 µM; viability: at the top concentration
row,Compound,viability [%]
1,COc1cc(NC(=S)N(C)C)c(OC)cc1Cl,103
2,COC(=O)c1cc(Cl)c(NC(=O)c2ccc(C(C)(C)C)cc2)cc1OC,70.6
3,CCc1ccc(-c2cc3c(=O)n(CC(=O)NCCCN4CCN(CC)CC4)nc(C)n3n2)cc1,83.6
4,NC(=O)C1=C[C@H](C2CCCCC2)C[C@H](OCc2ccc(CO)cc2)O1,96
5,O=C(NC1CC1)C1=C[C@@H](C2CCCCC2)C[C@@H](OCc2ccc(CO)cc2)O1,84.6
6,Cc1cccc(NC(=O)C(C)Sc2nc3ccccc3c(=O)n2CCCN2CCOCC2)c1 (stereo unspecified),77.5
7,CC(=O)C1C2c3ccccc3OC1(C)N=c1s/c(=C/c3cn(C)nc3C)c(=O)n12 (stereo unspecified),86.7
8,O=C(NC1CCN(Cc2ccccc2)CC1)c1ccc(Oc2cc(Cl)cc(Cl)c2)o1,102
9,O=C(c1ccc(-c2ccccc2)c(F)c1)C1CCCN(CCO)C1 (stereo unspecified),82.1
10,c1ccc(COC(CN2CCCCCC2)CN2CCCCCC2)cc1,70.4
11,COc1cc2c(cc1OC)C13CCN4CC5=CCOC(CC(=O)O)C(C5CC41)C3N2 (stereo unspecified),93
12,Cc1c(-c2ccc(OCc3ccccc3)cc2)nc2ccccc2c1C(=O)O,107
13,C[C@@H]1CN([C@H](C)CO)C(=O)CCCn2nncc2CO[C@@H]1CN(C)C(=O)Nc1ccc(N2CCCCC2)cc1,96.2
14,CC(C)CN(C(=O)COC(=O)/C=C/c1ccc(Cl)c(Cl)c1)c1c(N)n(Cc2ccccc2)c(=O)[nH]c1=O,74.3
15,COc1cccc(/C=C/c2n[nH]c(=O)c(C#N)c2C)c1,70.6
16,O=C1C2C3C=CC(C4CC34)C2C(=O)N1CCCCN1CCN(c2ccc(F)cc2)CC1 (stereo unspecified),72.1
17,Cc1ccc(NC(=O)c2ccc(CN3CCN(C)CC3)cc2)cc1Nc1nccc(-c2cccnc2)n1,72
18,COc1ccc(-c2cc(-c3ccc(F)cc3)nc(N3CCN(C)CC3)n2)cc1,84.9
19,COCC(C)n1c(SCc2cc(=O)n3cc(C)ccc3n2)nc2ccccc2c1=O (stereo unspecified),81.7
20,Cc1ccc2oc(=O)c3cnn(CC(=O)Nc4ccccc4N4CCN(C)CC4)c3c2c1,82.2
21,COc1cc(NC(=O)c2ccc(-c3cccc([N+](=O)[O-])c3)o2)ccc1NC(=O)C(C)C,82.7

row,Compound,viability [%]
1,Cc1cccc(NC(=O)CSc2nc3ccccc3nc2N2CCCC2)c1,74.6
2,CC(=O)c1cccc(NC(=O)/C=C/c2ccc([N+](=O)[O-])s2)c1,88
3,O=C1c2cccc3cc([N+](=O)[O-])cc(c23)C(=O)N1c1ccccc1O,81.5
4,COc1ccc(C(Nc2cccc([N+](=O)[O-])c2)P(=O)(OC(C)C)OC(C)C)cc1 (stereo unspecified),93.5
5,CCCNC(=O)N1CCN(c2nc(C(C)C)c3c(c2C#N)CC(C)(C)OC3)CC1,76
6,Cc1ccccc1NC(=S)/C(=C(\[O-])c1ccc(C)c([N+](=O)[O-])c1)[n+]1ccccc1,97.6
7,O=C(Nc1ccccc1)c1cccc(Cn2cc(C(F)(F)F)ccc2=O)c1,80.6
8,Cc1cc(C(=O)NC2CCCc3c2cnn3-c2cccc(C)c2C)no1 (stereo unspecified),64.3
9,CCOC(=O)C1C(=O)C(=O)N(C2CCCCC2)C1C(=O)OCC (stereo unspecified),99.2
10,C/C(N)=C(/C#N)C(=O)COC(=O)c1cc(C)n(-c2ccc(F)cc2)c1C,76.3
11,Cc1cccc(C)c1OCC(=O)N(Cc1cccs1)C1CCS(=O)(=O)C1 (stereo unspecified),88
12,CCCn1c(SCC(=O)N(C)C2CCS(=O)(=O)C2)nc2sc3c(c2c1=O)CCC3 (stereo unspecified),73.6
13,CN(C(=O)CCN1C(=O)/C(=C/c2ccccc2F)SC1=S)C1CCS(=O)(=O)C1 (stereo unspecified),97.8
14,O=C(Cn1c(=O)sc2ccccc21)Nc1nc2c(s1)CCCC2,97.1
15,NC(=O)CC(NC(=O)Cc1ccc(Br)cc1)c1ccc(N2CCC(Cc3ccccc3)CC2)c([N+](=O)[O-])c1 (stereo unspecified),75.1
16,CCCCCCCCCC(=O)N[C@@H]1c2cc(OC)c(OC)cc2C[C@H]1OCc1ccccc1,81.8
17,COc1ccccc1C(CNC(=O)CNC(=O)c1ccc(Cl)c(Cl)c1)N1CCCC1 (stereo unspecified),89
18,CCCn1nc(NC(=O)c2cccs2)c2cc3cccc(C)c3nc21,83
19,CN(C)CCCN(C(=O)c1cc(-c2cccs2)nc2ccccc12)c1nc2ccc(F)cc2s1,81
20,COc1ccc(/C=N/NC(=O)c2cc[n+]([O-])cc2)cc1OC,94.5
21,C/C(=N\NC(=O)c1ccc(N/N=C(\C)c2ccc(O)cc2)cc1)c1ccc(O)cc1,86

row,Compound,viability [%]
1,C/C(=N/OCO/N=C(/C)c1ccc(F)cc1)c1ccc(F)cc1,81.7
2,Cc1ccc(S(=O)(=O)C2(C(=O)NCc3ccccc3Cl)CC2)cc1,86
3,Cc1ccccc1NC(=NCCCN1CC1)Nc1ccccc1C,82.8
4,Cc1ccccc1CN(C)C(C)C(=O)Nc1ccccc1F (stereo unspecified),92.6
5,O=C1C2CCCN2C(c2cccs2)N1c1ccc(Cl)cc1 (stereo unspecified),86.3
6,C[C@@H]1CN([C@H](C)CO)C(=O)CCCn2nncc2CO[C@H]1CN(C)C(=O)C1CC1,102
7,CC(C)[N+]1=C2C=CC=CC=C2SC12C([N+](=O)[O-])=CC(=[N+]([O-])[O-])C=C2[N+](=O)[O-] (stereo unspecified),84.7
8,Cc1ccc(CS(=O)Cc2ccc(C(=O)N3CCN(c4cccc(C)c4C)CC3)o2)cc1 (stereo unspecified),97.3
9,CCC(=O)N1CCN(c2ccc(Cl)cc2NC(=O)c2cccc([N+](=O)[O-])c2)CC1,99.8
10,O=C(Nc1csc([N+](=O)[O-])c1)Nc1ccccc1Cl,82.5
11,COc1ccc(Cl)cc1C=CC=Nc1ccc(S(N)(=O)=O)cc1,73.1
12,N#Cc1cccc(NC(=O)CSc2n[nH]c(=O)[nH]c2=O)c1,90.3
13,Cc1ccc(CN2CCCC(C(=O)c3ccc4c(c3)OCO4)C2)cc1C (stereo unspecified),87.6
14,COc1ccc(N2CCCC2)c(NC(=O)c2ccc([N+](=O)[O-])o2)c1,97.5
15,O=[N+]([O-])c1cccc(C([O-])=C(C(=S)Nc2cccc3ccccc23)[n+]2ccccc2)c1,93
16,O=[N+]([O-])c1cccc(/C([O-])=C(/C(=S)Nc2cccc3ccccc23)[n+]2ccccc2)c1,103
17,Cc1nc(N)[nH]c(=O)c1CCCNc1ccc([N+](=O)[O-])cc1,90.7
18,C=CCNCCCCOc1ccc(OCc2ccccc2)cc1,92.5
19,CCn1c(=O)c([N+](=O)[O-])c(NCc2ccc3c(c2)OCO3)c2ccccc21,86
